Results: the supplement of paper PMC10849652
Targets with a hit are over-represented here; the source holds about 7,900 in all. About 0.6% of all pairs of compound and target were hits.

Legend:
Test in all cases: log2 fold change, soluble protein after heating vs DMSO (PISA); higher = thermal stabilisation; K562 cells, 10 uM, 30 min; active = over 0.2 and 3.5 SD of the protein, either way, in both replicates (recomputed)
erlotinib = compound: C#Cc1cccc(Nc2ncnc3cc(OCCOC)c(OCCOC)cc23)c1 [erlotinib]
How it was run: (§1)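 Quantification of soluble protein used TMTpro 16plex LC-MS/MS, with channel sums equalised. Samples were the supernatant after 21,000xg for 90 min of pooled aliquots from K562 cells (2×10^6 cells/mL) treated with 10 μM compound for 30 min, heated for 3 min over 48°C-58°C, and extracted in PBS with 0.5% NP-40 at 4°C. Values, from duplicates, describe thermal stability against control samples on a log2 fold-change scale.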

[1] = compound: C/C(=N\NC(=O)C1=CC(=CC=C1)S(=O)(=O)N2CCOCC2)/C3=C(C=CC(=C3)Cl)O
How it was run: as §1

[2] = compound: C1=CC(=C(C=C1Cl)C2=NC3=NC=CN=C3C(=N2)NC4=CC=NC=C4)F
How it was run: as §1

[3] = compound: C1=CC(=CC=C1C2=NC3=C(N2)C=C(C=C3)C(=O)N)OC4=CC=C(C=C4)Cl
How it was run: as §1

[4] = compound: C1=CC2=C(C=CC(=C2)/C=C\3/C(=O)NC(=NCC4=CC=CS4)S3)N=C1
How it was run: as §1

[5] = compound: C1=CC2=NC=CN=C2C=C1/C=C/3\C(=O)NC(=O)S3
How it was run: as §1

[6] = compound: C1=CC=C(C=C1)C2=NC(=C(N2)C3=CC=NC=C3)C4=CC(=C(C=C4)Cl)O
How it was run: as §1

[7] = compound: C1=CC=C2C(=C1)C3=NNC4=CC=CC(=C43)C2=O
How it was run: as §1

[8] = compound: C1CCN(C1)C(=O)NC2=CC=CC(=C2)NC3=NC=C(C(=N3)NCCC4=CN=CN4)Br
How it was run: as §1

[9] = compound: C1CN(CCC1(CC2=CC=C(C=C2)Cl)N)C3=NC=NC4=C3C=CN4
How it was run: as §1

Measured: log2 fold change

MRPS12 (UniProt O15235)
inactive: erlotinib -0.013 | [1] 0.008 | [2] -0.13 | [3] 0.095 | [4] -0.052 | [5] 0.018 | [6] 0.099 | [7] 0.165 | [8] 0.025 | [9] -0.063

MRPL46 (UniProt Q9H2W6)
inactive: erlotinib -0.025 | [1] -0.008 | [2] 0 | [3] 0.011 | [4] -0.054 | [5] -0.001 | [6] 0.046 | [7] 0.164 | [8] -0.031 | [9] -0.075

OSBP (UniProt P22059)
Chain of UniProt P22059 (P22059 whole entry, looked up): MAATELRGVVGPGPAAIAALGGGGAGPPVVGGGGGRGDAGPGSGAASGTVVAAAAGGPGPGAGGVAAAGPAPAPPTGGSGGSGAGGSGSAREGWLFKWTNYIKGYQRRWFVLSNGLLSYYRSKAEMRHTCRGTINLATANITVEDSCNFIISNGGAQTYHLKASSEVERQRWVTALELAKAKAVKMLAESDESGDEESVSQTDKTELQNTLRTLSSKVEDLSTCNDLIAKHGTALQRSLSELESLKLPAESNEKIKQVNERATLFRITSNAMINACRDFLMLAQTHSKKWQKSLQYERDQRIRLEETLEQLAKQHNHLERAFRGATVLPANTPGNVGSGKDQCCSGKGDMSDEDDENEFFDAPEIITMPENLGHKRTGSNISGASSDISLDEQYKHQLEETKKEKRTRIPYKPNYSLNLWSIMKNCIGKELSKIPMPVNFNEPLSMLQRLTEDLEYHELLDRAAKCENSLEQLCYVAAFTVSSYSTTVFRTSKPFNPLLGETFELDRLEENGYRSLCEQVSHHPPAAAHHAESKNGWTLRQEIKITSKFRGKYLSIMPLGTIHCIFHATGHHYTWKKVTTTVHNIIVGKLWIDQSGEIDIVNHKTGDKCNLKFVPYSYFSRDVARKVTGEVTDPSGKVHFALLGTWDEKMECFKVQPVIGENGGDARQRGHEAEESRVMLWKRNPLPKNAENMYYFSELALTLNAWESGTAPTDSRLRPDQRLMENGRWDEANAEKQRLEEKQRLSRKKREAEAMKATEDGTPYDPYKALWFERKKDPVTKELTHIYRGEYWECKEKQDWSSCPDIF
inactive: erlotinib -0.059 | [1] 0.111 | [2] 0.063 | [3] 0.109 | [4] -0.009 | [5] 0.019 | [6] -0.027 | [7] -0.042 | [8] -0.001 | [9] 0.013

NCAPH (UniProt Q15003)
inactive: erlotinib 0.201 | [1] 0.09 | [2] 0.008 | [3] -0.059 | [4] 0.024 | [5] 0.022 | [6] -0.009 | [7] 0.02 | [8] -0.004 | [9] -0.096

NME1 isoform 2 (UniProt P15531)
inactive: erlotinib 0.034 | [1] -0.015 | [2] 0.038 | [3] 0.092 | [4] 0.063 | [5] -0.05 | [6] -0.048 | [7] -0.001 | [8] 0.032 | [9] 0.074

MRPS2 (UniProt Q9Y399)
inactive: erlotinib 0.004 | [1] -0.064 | [2] -0.083 | [3] 0.052 | [4] 0.093 | [5] 0.01 | [6] 0.083 | [7] -0.033 | [8] -0.01 | [9] -0.112

MKRN2 (UniProt Q9H000)
Chain of UniProt Q9H000 (Q9H000 whole entry, looked up): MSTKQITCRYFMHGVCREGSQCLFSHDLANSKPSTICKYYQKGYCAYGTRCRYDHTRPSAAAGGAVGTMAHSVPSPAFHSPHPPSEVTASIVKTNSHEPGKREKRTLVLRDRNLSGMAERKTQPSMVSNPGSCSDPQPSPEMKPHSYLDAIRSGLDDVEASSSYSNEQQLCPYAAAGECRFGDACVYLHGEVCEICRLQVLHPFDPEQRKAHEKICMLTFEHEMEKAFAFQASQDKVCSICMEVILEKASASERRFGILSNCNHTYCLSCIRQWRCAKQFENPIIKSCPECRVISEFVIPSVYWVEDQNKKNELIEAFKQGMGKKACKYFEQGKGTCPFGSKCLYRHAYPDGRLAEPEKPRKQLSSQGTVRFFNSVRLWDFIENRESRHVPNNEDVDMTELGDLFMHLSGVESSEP
inactive: erlotinib -0.038 | [1] 0.057 | [2] -0.16 | [3] 0.013 | [4] -0.058 | [5] 0.002 | [6] -0.011 | [7] -0.052 | [8] -0.085 | [9] 0.061

NOL11 (UniProt Q9H8H0)
inactive: erlotinib -0.019 | [1] -0.065 | [2] 0.015 | [3] -0.007 | [4] -0.038 | [5] 0.042 | [6] 0.027 | [7] -0.005 | [8] -0.014 | [9] 0.079

NARS2 (UniProt Q96I59)
inactive: erlotinib 0.037 | [1] 0.065 | [2] 0.07 | [3] 0.008 | [4] -0.018 | [5] -0.004 | [6] 0.053 | [7] 0.017 | [8] -0.002 | [9] -0.083

OXR1 (UniProt Q8N573)
inactive: erlotinib 0.029 | [1] 0.067 | [2] 0.011 | [3] 0.002 | [4] 0.023 | [5] 0.007 | [6] -0.043 | [7] -0.062 | [8] -0.03 | [9] 0.056

NGLY1 (UniProt Q96IV0)
inactive: erlotinib 0.035 | [1] -0.06 | [2] -0.036 | [3] -0.014 | [4] 0.17 | [5] 0.023 | [6] -0.001 | [7] 0.045 | [8] -0.023 | [9] -0.024

NCL (UniProt P19338)
inactive: erlotinib -0.154 | [1] -0.231 | [2] -0.723 | [3] -0.012 | [4] -0.109 | [5] -0.017 | [6] -0.112 | [7] 0.061 | [8] 0.037 | [9] -0.148

NANS (UniProt Q9NR45)
Chain of UniProt Q9NR45 (Q9NR45 whole entry, looked up): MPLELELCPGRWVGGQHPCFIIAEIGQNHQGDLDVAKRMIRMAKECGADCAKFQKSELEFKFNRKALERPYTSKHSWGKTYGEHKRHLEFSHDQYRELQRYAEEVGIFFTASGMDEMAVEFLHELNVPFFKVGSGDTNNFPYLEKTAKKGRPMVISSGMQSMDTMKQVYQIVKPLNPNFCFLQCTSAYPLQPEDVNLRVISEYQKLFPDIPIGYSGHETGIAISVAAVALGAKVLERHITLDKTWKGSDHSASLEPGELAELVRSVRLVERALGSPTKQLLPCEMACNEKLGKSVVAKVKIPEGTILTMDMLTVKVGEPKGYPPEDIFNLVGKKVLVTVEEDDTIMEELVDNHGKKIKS
inactive: erlotinib -0.016 | [1] 0.031 | [2] 0.066 | [3] -0.022 | [4] 0.028 | [5] 0.023 | [6] 0.036 | [7] 0.02 | [8] 0.016 | [9] 0.022

NDUFS7 (UniProt O75251)
inactive: erlotinib 0.129 | [1] -0.011 | [2] 0.039 | [3] -0.011 | [4] 0.062 | [5] 0.038 | [6] -0.052 | [7] 0.035 | [8] 0.045 | [9] 0.011

NASP (UniProt P49321)
Chain of UniProt P49321 (P49321 whole entry, looked up): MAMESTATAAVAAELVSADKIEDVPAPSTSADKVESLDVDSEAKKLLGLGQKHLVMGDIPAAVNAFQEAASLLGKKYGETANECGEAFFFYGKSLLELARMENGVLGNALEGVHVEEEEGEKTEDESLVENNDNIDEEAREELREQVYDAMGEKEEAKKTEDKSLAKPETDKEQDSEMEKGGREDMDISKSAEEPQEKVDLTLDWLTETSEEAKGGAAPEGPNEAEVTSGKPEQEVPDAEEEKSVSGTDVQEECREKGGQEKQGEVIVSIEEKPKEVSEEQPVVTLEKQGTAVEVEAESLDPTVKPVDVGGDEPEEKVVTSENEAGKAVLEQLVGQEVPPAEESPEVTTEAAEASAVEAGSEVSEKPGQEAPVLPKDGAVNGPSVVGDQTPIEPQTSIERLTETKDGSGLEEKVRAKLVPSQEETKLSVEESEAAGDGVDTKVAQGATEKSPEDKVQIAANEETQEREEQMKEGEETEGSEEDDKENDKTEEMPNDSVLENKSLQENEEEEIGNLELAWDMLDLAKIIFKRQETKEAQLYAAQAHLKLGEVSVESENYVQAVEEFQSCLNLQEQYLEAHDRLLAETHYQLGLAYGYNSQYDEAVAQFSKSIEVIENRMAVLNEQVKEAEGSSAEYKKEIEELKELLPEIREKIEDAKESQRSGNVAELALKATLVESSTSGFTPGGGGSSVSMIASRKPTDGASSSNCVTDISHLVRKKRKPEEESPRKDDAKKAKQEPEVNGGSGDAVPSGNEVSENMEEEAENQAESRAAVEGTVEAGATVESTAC
inactive: erlotinib -0.018 | [1] 0.048 | [2] 0.079 | [3] -0.018 | [4] -0.02 | [5] 0.059 | [6] -0.018 | [7] -0.004 | [8] 0.001 | [9] -0.022

NHLRC2 (UniProt Q8NBF2)
inactive: erlotinib 0.035 | [1] 0 | [2] -0.059 | [3] 0.057 | [4] 0.065 | [5] -0.074 | [6] -0.114 | [7] 0.042 | [8] 0.051 | [9] 0.001

NFE2 (UniProt Q16621)
inactive: erlotinib 0.009 | [1] 0.005 | [2] -0.025 | [3] -0.001 | [4] -0.002 | [5] 0.158 | [6] -0.012 | [7] -0.009 | [8] -0.02 | [9] -0.019

PAK1 isoform 2 (UniProt Q13153)
inactive: erlotinib 0.063 | [1] 0.105 | [2] 0.067 | [3] -0.013 | [4] 0.009 | [5] 0.086 | [6] 0.027 | [7] -0.008 | [8] 0.014 | [9] 0.083

NSDHL (UniProt Q15738)
inactive: erlotinib -0.007 | [1] 0.107 | [2] 0.047 | [3] 0.021 | [4] 0 | [5] -0.149 | [6] 0.065 | [7] 0.059 | [8] -0.039 | [9] -0.005

NOLC1 isoform 2 (UniProt Q14978)
inactive: erlotinib 0.022 | [1] 0.036 | [2] -0.051 | [3] -0.005 | [4] -0.11 | [5] 0.024 | [6] -0.034 | [7] -0.171 | [8] -0.177 | [9] 0

MRPS17 (UniProt Q9Y2R5)
inactive: erlotinib -0.034 | [1] -0.019 | [2] -0.125 | [3] 0.142 | [4] -0.062 | [5] 0 | [6] 0.042 | [7] 0.088 | [8] -0.014 | [9] -0.126

NUP160 (UniProt Q12769)
Chain of UniProt Q12769 (Q12769 whole entry, looked up): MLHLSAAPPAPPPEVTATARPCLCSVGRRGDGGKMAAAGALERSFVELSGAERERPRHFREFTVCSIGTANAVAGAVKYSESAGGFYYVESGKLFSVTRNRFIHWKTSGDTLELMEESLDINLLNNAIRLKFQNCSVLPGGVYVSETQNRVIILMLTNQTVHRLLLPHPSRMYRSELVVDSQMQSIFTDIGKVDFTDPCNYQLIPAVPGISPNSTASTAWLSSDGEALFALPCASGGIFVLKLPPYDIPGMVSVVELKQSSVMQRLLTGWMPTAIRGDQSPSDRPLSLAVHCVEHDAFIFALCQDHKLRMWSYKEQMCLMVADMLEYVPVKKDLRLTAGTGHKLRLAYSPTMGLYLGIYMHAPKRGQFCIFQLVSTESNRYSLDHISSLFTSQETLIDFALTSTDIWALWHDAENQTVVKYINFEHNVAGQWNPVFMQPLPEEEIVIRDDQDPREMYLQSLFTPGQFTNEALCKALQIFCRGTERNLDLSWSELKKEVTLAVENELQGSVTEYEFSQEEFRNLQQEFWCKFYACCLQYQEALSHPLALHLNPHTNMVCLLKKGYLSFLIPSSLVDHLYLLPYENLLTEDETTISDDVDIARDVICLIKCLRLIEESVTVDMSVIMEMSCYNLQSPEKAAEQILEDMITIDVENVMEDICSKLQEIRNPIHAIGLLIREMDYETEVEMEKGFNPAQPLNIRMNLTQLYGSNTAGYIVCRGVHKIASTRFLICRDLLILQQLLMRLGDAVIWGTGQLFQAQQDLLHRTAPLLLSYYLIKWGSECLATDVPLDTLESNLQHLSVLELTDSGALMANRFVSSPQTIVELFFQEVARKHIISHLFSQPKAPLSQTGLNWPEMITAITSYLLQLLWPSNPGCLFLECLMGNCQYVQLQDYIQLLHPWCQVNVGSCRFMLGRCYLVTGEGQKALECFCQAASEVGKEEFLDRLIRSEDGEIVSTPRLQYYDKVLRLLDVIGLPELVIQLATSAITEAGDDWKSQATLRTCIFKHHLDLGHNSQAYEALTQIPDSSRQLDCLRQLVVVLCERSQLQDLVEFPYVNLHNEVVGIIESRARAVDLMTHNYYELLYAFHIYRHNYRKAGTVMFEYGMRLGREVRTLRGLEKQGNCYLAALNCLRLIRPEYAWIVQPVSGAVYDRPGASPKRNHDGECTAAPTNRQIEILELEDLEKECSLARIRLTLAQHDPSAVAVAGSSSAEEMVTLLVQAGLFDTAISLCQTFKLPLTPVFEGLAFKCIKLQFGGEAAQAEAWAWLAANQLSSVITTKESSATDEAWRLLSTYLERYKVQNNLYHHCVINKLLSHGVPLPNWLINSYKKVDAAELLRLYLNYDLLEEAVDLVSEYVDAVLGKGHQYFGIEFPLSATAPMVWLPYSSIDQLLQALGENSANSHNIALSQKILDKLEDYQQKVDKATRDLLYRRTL
inactive: erlotinib 0.001 | [1] 0.022 | [2] 0.01 | [3] -0.024 | [4] -0.006 | [5] 0.045 | [6] -0.017 | [7] -0.091 | [8] -0.085 | [9] -0.025

NELFA (UniProt Q9H3P2)
Chain of UniProt Q9H3P2 (Q9H3P2 whole entry, looked up): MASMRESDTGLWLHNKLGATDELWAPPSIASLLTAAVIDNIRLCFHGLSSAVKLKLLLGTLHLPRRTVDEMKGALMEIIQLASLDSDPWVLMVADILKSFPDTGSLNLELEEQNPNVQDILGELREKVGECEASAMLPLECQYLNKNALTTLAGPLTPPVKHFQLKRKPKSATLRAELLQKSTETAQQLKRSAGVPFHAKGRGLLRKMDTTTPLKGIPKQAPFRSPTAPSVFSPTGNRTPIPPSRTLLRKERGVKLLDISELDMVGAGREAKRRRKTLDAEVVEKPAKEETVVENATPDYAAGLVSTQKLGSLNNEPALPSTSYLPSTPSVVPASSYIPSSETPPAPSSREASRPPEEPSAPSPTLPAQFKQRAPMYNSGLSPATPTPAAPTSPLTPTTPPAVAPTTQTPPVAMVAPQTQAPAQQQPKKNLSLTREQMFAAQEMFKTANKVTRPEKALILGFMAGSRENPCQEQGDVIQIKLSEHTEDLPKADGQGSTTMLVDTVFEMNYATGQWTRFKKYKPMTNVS
inactive: erlotinib 0.21 | [1] 0.231 | [2] 0.059 | [3] -0.061 | [4] 0.073 | [5] 0.111 | [6] 0.048 | [7] 0 | [8] -0.323 | [9] -0.028

PAFAH1B2 (UniProt P68402)
Chain of UniProt P68402 (P68402 whole entry, looked up): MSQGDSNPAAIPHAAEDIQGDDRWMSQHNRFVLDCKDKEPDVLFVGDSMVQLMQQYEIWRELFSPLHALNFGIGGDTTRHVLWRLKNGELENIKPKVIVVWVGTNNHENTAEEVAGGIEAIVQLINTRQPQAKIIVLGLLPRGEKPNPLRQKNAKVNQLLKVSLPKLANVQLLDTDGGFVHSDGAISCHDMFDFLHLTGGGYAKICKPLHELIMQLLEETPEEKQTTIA
inactive: erlotinib 0.195 | [1] -0.088 | [2] 0.134 | [3] -0.016 | [4] -0.036 | [5] -0.034 | [6] 0.068 | [7] 0.027 | [8] 0.128 | [9] 0.047

MRPS18B (UniProt Q9Y676)
inactive: erlotinib 0.026 | [1] 0.101 | [2] -0.051 | [3] 0.124 | [4] 0.03 | [5] 0.034 | [6] 0.027 | [7] 0.119 | [8] 0.079 | [9] -0.119

MRPS21 (UniProt P82921)
inactive: erlotinib 0.014 | [1] -0.04 | [2] -0.096 | [3] 0.042 | [4] -0.241 | [5] -0.138 | [6] -0.019 | [7] 0.297 | [8] -0.091 | [9] -0.07

MRPS35 (UniProt P82673)
inactive: erlotinib -0.068 | [1] -0.028 | [2] -0.048 | [3] 0.14 | [4] 0.003 | [5] -0.043 | [6] 0.022 | [7] 0.096 | [8] 0.042 | [9] -0.08

OGFOD1 (UniProt Q8N543)
inactive: erlotinib 0.043 | [1] -0.18 | [2] 0.02 | [3] 0.007 | [4] 0.015 | [5] 0.11 | [6] -0.01 | [7] 0.014 | [8] 0.007 | [9] 0.03

NACC1 (UniProt Q96RE7)
inactive: erlotinib 0.134 | [1] 0.242 | [2] 0.065 | [3] -0.034 | [4] -0.017 | [5] 0.05 | [6] -0.02 | [7] -0.08 | [8] -0.059 | [9] -0.01

NAPG (UniProt Q99747)
Chain of UniProt Q99747 (Q99747 whole entry, looked up): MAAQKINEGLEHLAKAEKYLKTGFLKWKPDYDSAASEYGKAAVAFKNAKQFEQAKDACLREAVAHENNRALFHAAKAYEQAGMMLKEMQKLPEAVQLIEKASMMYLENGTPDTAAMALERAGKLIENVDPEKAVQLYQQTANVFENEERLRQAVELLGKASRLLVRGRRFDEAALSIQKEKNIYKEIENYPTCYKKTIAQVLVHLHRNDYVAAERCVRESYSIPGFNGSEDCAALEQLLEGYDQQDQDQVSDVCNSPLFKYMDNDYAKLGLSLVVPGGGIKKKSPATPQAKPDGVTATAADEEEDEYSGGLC
inactive: erlotinib 0.081 | [1] 0.134 | [2] 0.072 | [3] -0.019 | [4] 0.021 | [5] 0.038 | [6] -0.009 | [7] 0.033 | [8] -0.037 | [9] -0.016

NAP1L1 (UniProt P55209)
inactive: erlotinib -0.021 | [1] 0.006 | [2] 0.036 | [3] 0.035 | [4] -0.048 | [5] 0.066 | [6] 0.026 | [7] -0.018 | [8] -0.02 | [9] 0.07

NR2C2 isoform 2 (UniProt P49116)
inactive: erlotinib -0.001 | [1] -0.067 | [2] -0.011 | [3] 0.006 | [4] 0.019 | [5] -0.039 | [6] -0.003 | [7] -0.091 | [8] 0.074 | [9] 0.007
